Results: the supplement of paper PMC3334620
Over roughly 33,000 sequences, “E-score (-0.5 to 0.5)” has its median near -0.016; the highest 2% begin near 0.3. Many of the other results were omitted from the sample, so the highest values are more common in it than they were.

target: T1, Yer184c (UniProt P39961); assay: PBM E-score (8-mer binding enrichment) (E-score (-0.5 to 0.5)); higher = stronger / more preferred TF binding; settings: protein concentration: 100 nM; construct: GST-full length
T1 sequence: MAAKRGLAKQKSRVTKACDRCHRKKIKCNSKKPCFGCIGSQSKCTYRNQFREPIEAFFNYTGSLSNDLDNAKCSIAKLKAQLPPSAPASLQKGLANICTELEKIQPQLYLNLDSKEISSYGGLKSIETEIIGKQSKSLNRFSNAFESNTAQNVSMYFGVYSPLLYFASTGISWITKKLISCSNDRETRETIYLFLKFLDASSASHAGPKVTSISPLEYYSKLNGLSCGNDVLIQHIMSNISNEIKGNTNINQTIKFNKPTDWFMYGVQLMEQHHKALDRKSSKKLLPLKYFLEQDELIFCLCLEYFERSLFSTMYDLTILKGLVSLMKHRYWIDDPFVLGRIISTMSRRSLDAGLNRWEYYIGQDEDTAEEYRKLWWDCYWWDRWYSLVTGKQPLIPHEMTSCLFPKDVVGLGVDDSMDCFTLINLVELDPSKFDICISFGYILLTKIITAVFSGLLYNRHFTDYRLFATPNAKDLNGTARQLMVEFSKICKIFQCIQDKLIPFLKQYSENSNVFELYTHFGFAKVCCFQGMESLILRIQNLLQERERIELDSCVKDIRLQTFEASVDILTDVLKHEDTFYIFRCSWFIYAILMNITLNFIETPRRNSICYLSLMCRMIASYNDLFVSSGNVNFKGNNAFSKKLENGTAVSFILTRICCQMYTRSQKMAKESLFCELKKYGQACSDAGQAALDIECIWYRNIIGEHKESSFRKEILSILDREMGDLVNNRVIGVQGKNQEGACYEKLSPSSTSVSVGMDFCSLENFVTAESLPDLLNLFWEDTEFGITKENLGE
Experimental: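 Universal 'all 10-mer' protein binding microarrays (Agilent AMADID 015681) probed with GST-tagged S. cerevisiae TFs (full-length or DBD) made by in vitro transcription/translation (PURExpress), about 100-200 nM. Bound TF was detected with fluorescent anti-GST. Each ungapped 8-mer (which stands for itself and its reverse complement) is scored by the PBM enrichment score (E-score), a modified Wilcoxon-Mann-Whitney statistic from -0.5 to +0.5, computed with the Universal PBM Analysis Suite. Scale: above 0.35 generally sequence-specific binding.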

Row | Sequence | PBM E-score
1 | ACCGGAGA | 0.33
2 | ATCCTCGG | 0.218
3 | GCGAGAAA | -0.0014
4 | AAATATAA | 0.327
5 | AATTCGGT | 0.301
6 | ATATACCC | 0.021
7 | GCCGAAGC | 0.246
8 | AATGTCCG | 0.283
9 | ATCAGGAT | 0.115
10 | ACGGCCGA | 0.355
11 | CCTTCTAG | -0.237
12 | CTGGGTTA | -0.115
13 | GAACACCC | -0.0175
14 | CTGGAATC | -0.192
15 | CTTTATTC | 0.0145
16 | CAAATCGC | -0.0704
17 | CGGGCTTC | 0.169
18 | GCCGGAAA | 0.426
19 | GGCATACC | -0.214
20 | CATGCGCC | -0.092
21 | ATTCGGTC | 0.244
22 | CTAACGGA | 0.284
23 | ATTGAGCG | -0.0456
24 | AAAGGCAT | 0.141
25 | ACCCGGCA | 0.187

Row | Sequence | PBM E-score
26 | CCTCCGAA | 0.0955
27 | AGTTTCCG | 0.392
28 | TACCTCAA | -0.122
29 | ACCGCGGA | 0.314
30 | CTAGTGAG | -0.0187
31 | ACCTCACT | -0.0518
32 | GGACGGAA | 0.0833
33 | CGCCCGGC | 0.213
34 | GGAAAAAA | 0.304
35 | ATCAGTAA | 0.166
36 | ACGGTTGA | -0.0221
37 | CTCGGAAA | 0.289
38 | CACTAGGC | -0.175
39 | CATGCCTA | -0.261
40 | CCCCCTTA | -0.348
41 | GTCAAGAA | 0.0525
42 | CAATTGCG | -0.0249
43 | ATTGTCCA | 0.143
44 | GTGACATA | 0.121
45 | GTCCGAAC | 0.23
46 | AATGCCGC | 0.199
47 | CCCGGCCA | 0.209
48 | GCTATCCC | -0.16
49 | ACCCTACA | -0.0427
50 | GGTCCGAA | 0.303

Row | Sequence | PBM E-score
51 | GGGCATTA | -0.199
52 | GACCGAAA | 0.265
53 | CGTAAGCA | -0.252
54 | ACGGCCAA | 0.192
55 | CCGGAATA | 0.339
56 | ATTCCGGC | 0.393
57 | CCGGGATC | 0.339
58 | CACGGAAA | 0.345
59 | ATTTCCAC | 0.067
60 | CAAGCGTC | -0.0502
61 | GCACTACA | -0.142
62 | CGGCACTC | 0.124
63 | ATCGGATA | 0.369
64 | ATACGGCC | 0.153
65 | ACGGATGA | 0.0817
66 | ATATTATG | 0.261
67 | ACGTGCCG | 0.233
68 | CGGGACCG | 0.31
69 | ATATAAAG | 0.0639
70 | AACAACCC | -0.0615
71 | CGGGACCA | -0.098
72 | CACTCGGC | 0.331
73 | CTCGAAAA | -0.0323
74 | GAGCCGGC | 0.406
75 | GCGGAAAC | 0.0908

Row | Sequence | PBM E-score
76 | ACCGGACT | 0.101
77 | ACCTACAC | -0.309
78 | CCAAAGCC | -0.0564
79 | ATTTAGTA | 0.328
80 | AAACTCCT | -0.18
81 | ATTATCCA | 0.0655
82 | AATCCTCA | -0.0565
83 | ACCGGAAA | 0.376
84 | GGAGTAAA | 0.134
85 | AAACGCCA | 0.089
86 | CCCCATCG | -0.0742
87 | GACAGTAC | 0.135
88 | AGTTGACA | 0.0221
89 | CGGATCCA | 0.263
90 | CAAACAGC | -0.0581
91 | TCCGGAAA | 0.449
92 | GCCGGAGA | 0.29
93 | AAACCCCG | 0.0829
94 | CATCCGGC | 0.358
95 | AGCCGGGA | 0.311
96 | AATAATAC | 0.232
97 | CCCGGAAG | 0.259
98 | CACCAGAC | -0.00896
99 | CGCCGGGC | 0.286
100 | ACTTCGGC | 0.269

Row | Sequence | PBM E-score
101 | CTCGGAAC | 0.358
102 | AATTCCGG | 0.387
103 | AGGAATTG | -0.0124
104 | AAATAAAA | 0.0817
105 | AACCGAGA | 0.229
106 | AGGAGATA | -0.134
107 | CCTTCCGA | 0.227
108 | TCGCTGCA | -0.0505
109 | CCGGAAAC | 0.396
110 | GGAGTGCC | 0.0423
111 | GTTTAATA | 0.155
112 | AGCATTTA | 0.0356
113 | AAATCGGA | 0.308
114 | GCCCGGCC | 0.242
115 | CCACGGAC | -0.00729
116 | CCGTCCAA | -0.024
117 | CCGGCTTA | 0.33
118 | ATCCGAGC | 0.219
119 | AGTCTTGG | -0.0577
120 | CCGGATTA | 0.352
121 | AGTGGCCC | -0.153
122 | CCGATTCA | 0.0391
123 | ACCGAGGC | -0.0788
124 | CGTCAACC | -0.137
125 | CAGATCCC | -0.21

Row | Sequence | PBM E-score
126 | GGTGCCAC | -0.119
127 | CCTCGCCC | -0.125
128 | AAGGGGAC | -0.0399
129 | ACCCGAGC | 0.229
130 | CCCGAGGA | 0.0175
131 | CACCAGGC | -0.103
132 | AACAGAAC | 0.163
133 | AAATATAT | 0.305
134 | GCGGCGAA | 0.27
135 | AAGATACC | 0.187
136 | AGCGCCGC | 0.0842
137 | AACCGGGC | 0.187
138 | AAGCGCTT | 0.306
139 | AAGCGACA | -0.0772
140 | CCGGACAA | 0.29
141 | ATCGGCAT | 0.267
142 | AGCCCGGG | 0.268
143 | TAACCATA | -0.0927
144 | GCGCCCTA | -0.135
145 | AGTCCAGG | -0.206
146 | ACGTCAAG | -0.124
147 | ACTCCGGC | 0.326
148 | CTCTCGTA | -0.204
149 | TTAGGAAA | 0.146
150 | ATCCGACA | 0.162

Row | Sequence | PBM E-score
151 | AATACCCG | 0.104
152 | ATATTGGC | -0.0624
153 | GTTTAAAC | 0.32
154 | GGATCGGA | 0.228
155 | TAGCCGGA | 0.401
156 | ATTTTAGA | 0.0124
157 | GAGTCAGC | -0.101
158 | ACGGTTGC | -0.129
159 | GAACATTC | 0.102
160 | CGGGAAAC | 0.286
161 | ATCAACTA | 0.178
162 | CCAGTCGG | -0.0574
163 | GCCGGCCC | 0.343
164 | GTCCGGGA | 0.342
165 | AGGAAATA | 0.249
166 | ACAACGGA | 0.314
167 | GATCTTTA | 0.106
168 | CGGAAAAG | 0.248
169 | CATCGGCA | 0.211
170 | GTCCGGCA | 0.285
171 | ACAATTGT | 0.097
172 | GAAAGCTA | 0.00964
